ClpP mod = qHTS Assay for Activators of ClpP. purified B. subtilis ClpP, FRET peptide cleavage, 20 min. Potency, µM (doses to about 57.5 µM), for inactives: at the highest dose activity change, negative = active. 1.9% of 340,000 active. AID 651965, 2013; active = well fitted falling curve with a large enough effect; inconclusive = small, poorly fitted or top-dose-only effect; inactive = no such curve, though single readings can be large or run the other way; also: potency is read from the fitted curve at half-maximal effect; the source files actives as falling curves though it sought activators and does not explain the sign; nearly all actives have a fitted effect of over 65% in size
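Purified B. subtilis ClpP, 10 microg/mL final in Tris/HCl pH8 with KCl, BSA, glycerol and Tween-20, cleaved an Abz/nitrotyrosine-quenched decapeptide. Fluorescence (ex 320, em 430) was read at 0 and 20 min at room temperature. Delta was normalized to 5.8 microM ADEP and DMSO/no-enzyme controls.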
Mito fusion act = qHTS Assay for Small Molecule Inhibitors of Mitochondrial Division or Activators of Mitochondrial Fusion; AID 485298, 2010; S. cerevisiae fusion-defective mutant growth rescue, CellTiterGlo 48 h; Potency, µM (titrated, usually from 46.1 µM), for the others: top-dose growth rescue (activation), most hits filed as activators; 0.23% of 320,000 active; also: potency is read from the fitted curve at half-maximal effect; % of control where 0% means no effect; nearly all actives have a fitted effect of over 45% in size
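Temperature-sensitive fusion-defective S. cerevisiae (e.g. fzo1-1, mgm1-5) were grown with compound in YPEG medium (3% ethanol, 3% glycerol) for 48 hours at 37C. Growth rescue was measured as viability by CellTiterGlo luminescence after 10 minutes at ambient.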
p53 reactivator = qHTS assay for re-activators of p53 using a Luc reporter. H1299 p53-A138V BP100-luciferase reporter, luminescence, 24 h. Potency, µM (highest dose often 92.2 µM), for the others: at the highest dose activity change, positive = activation, most hits filed as activators. 0.063% of 320,000 active. AID 504706, 2011; also: potency is read from the fitted curve at half-maximal effect; % of control where 0% means no effect; nearly all actives have a fitted effect of over 45% in size
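H1299 (p53-null), stable ts p53-A138V + BP100-Luc; 1000 cells/well, Opti-MEM/10% FBS; cpd 4 pt, 1:5; 24 h, 37 deg C, 5% CO2; detection reagent 10 min RT; luminescence.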
uPA surface inh = qHTS for Inhibitors of Cell Surface uPA Generation. cell surface uPA generation assay, qHTS. Potency, µM (doses to about 38.3 µM), without a hit: top-dose activity change, negative = inhibition, usual class: inhibitors. 0.31% of 330,000 active; active = well fitted inhibition curve with a large enough effect; inconclusive = small, poorly fitted or top-dose-only effect; inactive = no such curve, though single readings can be large or run the other way; tested in mouse RAW 264.7 cells; also: potency is read from the fitted curve at half-maximal effect; % is scaled to controls: 0 for no effect and ±100 for the full control effect; nearly all actives have a fitted effect of over 55% in size
B2AR arrestin = qHTS assay of beta-arrestin-biased ligands of beta2-adrenergic receptor; Potency, µM (titrated, usually from 46.1 µM), without a hit: at the highest dose activation, usual class: activators; beta-arrestin recruitment to beta2AR, cell-based reporter; 0.02% of 330,000 active;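 also: potency is read from the fitted curve at half-maximal effect; 0% = DMSO controls and full agonism = EC100 isoproterenol or metaproterenol; nearly all actives have a fitted effect of over 65% in size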
Target sequence (P07550 whole entry, looked up): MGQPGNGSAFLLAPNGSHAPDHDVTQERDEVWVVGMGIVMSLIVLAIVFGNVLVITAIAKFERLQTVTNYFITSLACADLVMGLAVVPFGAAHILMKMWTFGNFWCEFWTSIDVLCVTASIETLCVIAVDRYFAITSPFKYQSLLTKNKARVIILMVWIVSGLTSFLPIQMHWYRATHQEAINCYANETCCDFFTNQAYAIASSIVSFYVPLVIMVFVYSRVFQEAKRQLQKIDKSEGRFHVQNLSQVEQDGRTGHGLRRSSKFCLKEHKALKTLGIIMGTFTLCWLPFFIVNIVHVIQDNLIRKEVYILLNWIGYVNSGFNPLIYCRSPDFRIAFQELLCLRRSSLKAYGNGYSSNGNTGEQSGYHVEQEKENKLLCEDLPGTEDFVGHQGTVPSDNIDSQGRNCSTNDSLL
Giardia kill = Small Molecules that selectively kill Giardia lamblia: qHTS | 0.15% of 340,000 active | Giardia lamblia trophozoite viability | activity change, % at 7.66 µM, hits read low; in the data active = activity change below about -80%; inconclusive = between about -30% and that limit;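 also: parasites exposed to compound for two days anaerobically before the ATP read; % is scaled to controls: 0 for no effect and ±100 for the full control effect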
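Killing of trophozoites was scored by loss of ATP luminescence after a 48 hrs anaerobic exposure to compounds at 37 deg C, using 100 cells per well.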
Active calls of the source: *; ? = inconclusive; / = not tested or not shown. Most compounds without a hit are left out; they make up all but 2.1% or so of the library. Unless noted, calls follow the shape of the dose curve; as a rule, active = well fitted curve in the direction sought with a large enough effect; inconclusive = small, poorly fitted or top-dose-only effect, or another doubt; inactive = no such curve, though single readings can be large; an effect the other way counts as inactive or inconclusive.

SMILES | ClpP mod | Mito fusion act | p53 reactivator | uPA surface inh | B2AR arrestin | Giardia kill
Cc1nn(C)c(C)c1/C=C1/CC2C3CC=C4CC(O)CCC4(C)C3CCC2(C)C1=O (configuration not stated) | -0.6% | 15.8µM* | -13.8% | 3.4% | -0.2% | 15.7
CCOc1cc(-c2ccc(N)c(OCC)c2)ccc1N | 31.6µM* | 2.4% | -11.9% | 5.1% | -0.3% | 24.3
CCN1CC2(COC(=O)c3ccccc3N)CCC(OC)C34C5CC6C(OC)CC(O)(C5C6OC)C(O)(C(OC)C23)C14 (configuration not stated) | 15.8µM* | -0.9% | -3.5% | 8.7% | -0.5% | -3.3
COC(=O)c1c(N)n(Cc2ccc(OC)cc2)c2nc3ccccc3nc12 | 10µM* | 10.7% | -1.2% | -2.4% | -0.2% | 9.1
Cc1cc(OC(=O)c2cccs2)c2c3c(c(=O)oc2c1)CCCC3 | -2.7% | ? | 0.8% | 16.2% | -0.4% | -14.0
ClCCN(CCCl)c1ccc(/C=C/c2sc3ccccc3[n+]2CCCCI)cc1 | 3.8% | / | / | / | / | /
ClCCN(CCCl)c1ccc(C=Nc2ccncc2)cc1 | -6.1% | / | / | / | / | /
O=S(=O)(Nc1ccc(-c2nc3ccccc3o2)cc1)c1ccccc1 | 28.2µM* | ? | 15.7% | -1.7% | 0.2% | -8.7
COc1ccc2c(c[n+](C)c3c4cc5c(cc4ccc23)OCO5)c1OC | / | 5.8µM* | / | / | / | /
CCC(=Nc1ccc2c(c1)CCC2)c1c(O)n(C)c(=O)n(C)c1=O | -2.2% | -1.9% | -3.8% | -2.7% | -2.2% | 2.3
CC1OC(O[C@H]2C[C@@H](O)[C@]3(CO)[C@H]4[C@H](O)C[C@]5(C)[C@@H](C6=CC(=O)OC6)CC[C@]5(O)[C@@H]4CC[C@]3(O)C2)C(O)C(O)C1O (some centres not stated) | 0.5% | / | / | / | / | /
COc1ccc(Cn2c(N)c(C(=O)NCc3ccco3)c3nc4ccccc4nc32)cc1OC | 31.6µM* | 5.8% | -20.7% | -3.1% | -0.5% | -6.9
O=Cc1cc(OCc2ccccc2)ccc1[B-](F)(F)F | ? | / | / | ? | / | -5.3
Cc1ccc2c(c1)CC1(CN2C)C(=O)NC(=O)N(C(C)C)C1=O (configuration not stated) | 1.3% | 0.8% | 3.6% | -5.8% | -0.3% | -7.6
Cn1c(=O)oc2cc(NC(=O)CCl)ccc21 | -2.8% | -14.0% | -14.4% | ? | 0.5% | 7.0
Cc1cc(OC(=O)c2ccco2)c2c3c(c(=O)oc2c1)CCCC3 | 22.4µM* | 15.0% | -2.3% | -5.9% | 0.1% | -3.5
CCO[C@@H]1OC(C(=O)NCc2ccccc2)=C[C@H](c2csc3ccccc23)[C@H]1CCCO | 0.4% | 11.2% | -1.2% | ? | 0.3% | 2.1
CCOC(=O)c1ccccc1NC(=O)c1c(O)[nH]c(=O)[nH]c1=O | -9.9% | / | / | 1.8% | / | -14.7
CCOC(=O)c1ccccc1NC(=O)N(Cc1ccc(CC)cc1)Cc1cn[nH]c1-c1ccc(OC)cc1 | 35.5µM* | / | / | / | / | /
CCc1cn(C2CC(O)C(CO)O2)c(=O)[nH]c1=O (configuration not stated) | 0.3% | -1.2% | 0.9% | 10µM* | 0.2% | 13.0
COCCOC(=O)c1c(N)n(Cc2ccco2)c2nc3ccccc3nc12 | 7.7% | -1.9% | -0.9% | 3.5% | -0.4% | -2.0
Cc1nc2ccccc2c(=O)n1-c1cccc(C(F)(F)F)c1 | 28.2µM* | 4.8% | / | -3.0% | -0.2% | 12.3
CCn1nc(-c2ccccc2)nc2c(=O)n(C)c(=O)nc1-2 | 0.2% | -18.1% | / | -19.1% | 0.0% | -88.6*
Cc1ccc(S(=O)(=O)N(C)C/N=C(\N)N[N+](=O)[O-])cc1 | / | 2.2% | 1.7% | 0.6% | 0.0% | 1.9

Bioassay records as filed in PubChem BioAssay.
